Compound activity (PubChem BioAssay)
RORgamma inh = ROR gamma (mouse) transcription inhibition; Drosophila S2 Gal4-RORgamma UAS-luciferase reporter, 20 h; P51450; AID 2551; Potency, µM (top dose mostly 53.6 µM), without a hit: at the top dose activity change, negative = inhibition, usual class: inhibitors; hit rate 5.4% among 310,000; note: % is set by controls: 0 for no effect and ±100 for the full control effect; nearly all actives have a fitted effect of over 60% in size
Target sequence (P51450 whole entry, looked up, the tested form may be a part): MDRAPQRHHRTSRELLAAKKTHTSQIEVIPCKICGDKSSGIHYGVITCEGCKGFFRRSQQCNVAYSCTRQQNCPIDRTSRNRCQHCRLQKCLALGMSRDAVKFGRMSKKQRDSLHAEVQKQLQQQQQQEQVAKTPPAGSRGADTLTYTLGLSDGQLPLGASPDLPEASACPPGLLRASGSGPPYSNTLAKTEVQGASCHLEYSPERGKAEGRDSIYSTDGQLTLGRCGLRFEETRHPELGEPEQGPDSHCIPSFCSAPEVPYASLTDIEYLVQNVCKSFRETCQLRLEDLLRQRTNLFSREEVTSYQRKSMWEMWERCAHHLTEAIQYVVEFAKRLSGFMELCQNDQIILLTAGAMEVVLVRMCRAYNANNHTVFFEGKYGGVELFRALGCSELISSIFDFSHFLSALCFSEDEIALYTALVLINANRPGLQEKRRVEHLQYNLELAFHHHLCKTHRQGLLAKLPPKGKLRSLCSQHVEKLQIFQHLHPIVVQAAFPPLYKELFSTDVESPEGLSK
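A Gal4/UAS one-hybrid system in insect cells: metallothionein-promoter Gal4–ROR gamma fusion plus Photinus luciferase reporter. Copper sulfate 700 uM final, 20 hr ambient incubation, luminescent detection after 10 min with reagent.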
MCF10A rereplic = inducers of DNA re-replication in MCF 10A breast cells | MCF 10A DNA re-replication, Hoechst nuclear intensity, 48 h | Potency, µM (doses to about 46.1 µM), for inactives: at the top dose activity, positive = re-replication, hits mostly activators | hit rate 2.9% among 350,000; note: % of control where 0% means no effect; nearly all actives have a fitted effect of over 50% in size
VP16 counter = Gal4-VP16 reporter inhibition counter-screen. Drosophila S2 Gal4-VP16 UAS-luciferase, luminescence, 20 h. Potency, µM (series often up to 53.6 µM), for inactives: top-dose activity, negative = inhibition, most hits filed as inhibitors. hit rate 3.5% among 310,000. AID 2546;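 note: Gal4-VP16 expression switched on by copper sulfate through the metallothionein promoter; % is set by controls: 0 for no effect and ±100 for the full control effect; nearly all actives have a fitted effect of over 50% in size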
ELG1 DNA repair = ELG1-dependent DNA repair inhibition; HEK293T ELG1-luciferase reporter, luminescence, 16 h; DNA damage induced by 5-fluorouridine; Potency, µM (top dose mostly 46.1 µM), inactives show top-dose activity change, negative = inhibition, most hits filed as inhibitors; hit rate 2.3% among 330,000; AID 504467; note: % is set by controls: 0 for no effect and ±100 for the full control effect; nearly all actives have a fitted effect of over 55% in size
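In this reporter screen, reduction of luminescence relative to DMSO vehicle indicated activity. Compounds and 5-fluorouridine were added together to 2,000 cells per well, incubated for 16 hr at 37 °C, then developed with ONE-Glo.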
SW480 rereplic = induces DNA re-replication in SW480 colon adenocarcinoma cells | SW480 DNA re-replication, Hoechst DNA content imaging, 48 h | Potency, µM (series often up to 46.1 µM), inactives show at the top dose re-replication activation, most hits filed as activators | hit rate 1.8% among 340,000; note: % of control where 0% means no effect; nearly all actives have a fitted effect of over 55% in size
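Quantitative HTS format with DMSO vehicle controls; 48 hr drug incubation at 37 C, then 40 min Hoechst staining and scanning imager measurement at 405 nm excitation.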
* = called active by the depositor; u = inconclusive; x = no result given; [ ] = remark or other dose. Rows were chosen to be rich in hits. Some 10% of all compounds tested hit in one or more screens of this group. Calls come from the whole dose curve; as a rule, active = well fitted curve in the direction sought with a large enough effect; inconclusive = small, poorly fitted or top-dose-only effect, or another doubt; inactive = no such curve, though single readings can be large; an effect the other way counts as inactive or inconclusive. Potency is the fitted concentration of half-maximal effect.

SMILES	RORgamma inh	MCF10A rereplic	VP16 counter	ELG1 DNA repair	SW480 rereplic
COc1ccc(CCNC(=O)CSc2cccc3cccnc23)cc1OC	1µM*	-31%	0%	-4%	14%
CN(CC(=O)Nc1cccc(F)c1)CC(=O)Nc1cccc(S(=O)(=O)N2CCCCC2)c1	x	2%	x	u	1%
S=C(NCCCc1ccccc1)NCc1ccccc1	6.3µM*	9%	11µM*	23%	-3%
CC(C)(C)C(C(=O)O)N1CCS(=O)(=O)CC1 (centres undefined)	-1%	-8%	-4%	u	5%
C=CCS(=O)(=O)c1nc2ccccc2s1	19%	7.3µM*	-12%	u	u
CN(Cc1ccccc1)S(=O)(=O)c1ccc(NC(=S)NC(=O)C2CCCCC2)cc1	8.9µM*	23µM*	7.9µM*	u	u
O=C(O)CC(NC(=S)NCc1ccccc1)C(=O)O (centres undefined)	16µM*	16%	11µM*	0%	-3%
O=C(O)c1ccc(/C=N/NC(=O)c2cc(-c3cccs3)nc3ccccc23)cc1	19%	u	-9%	13%	-2%
Cc1ccc(/C=C/C(=O)c2ccc(C)cc2)cc1	-38%	16%	-13%	u	u
COc1ccc(S(=O)(=O)N(C(=O)c2ccco2)c2cc3sc(=O)oc3c3ccccc23)cc1	u	18µM*	u	u	u
CNC(=O)CSc1nnc(-c2ccco2)n1-c1cccc(OC)c1	-4%	0%	-3%	11%	-12%
O=C(COc1ccccc1F)c1ccc(O)cc1O	3.2µM*	-2%	u	26%	-18%
Cc1ccc2nc(Nc3ccccc3)c(/C=N/O)c(=O)n2c1	u	u	-13%	u	u
CCOC(=O)CC1Sc2ccccc2NC1=O (centres undefined)	37%	-7%	-2%	9%	-12%
COCCN(C(=O)c1ccc(C)o1)c1c(N)n(CC(C)C)c(=O)[nH]c1=O	x	1%	x	9%	-2%
COc1ccc(N(CC(=O)NCCSCc2ccc(Cl)cc2)S(C)(=O)=O)cc1Cl	u	16%	-4%	u	-5%
COCCCNC(=O)c1nc2ccccc2c(=O)n1NC(=O)Nc1c(Cl)cccc1Cl	9%	-16%	-3%	2%	0%
COc1ccc(/C=N/NC(=S)NC2CCS(=O)(=O)C2)cc1OC (centres undefined)	16µM*	-3%	u	15%	-6%
CCCn1nnnc1NCc1ccccc1Cl	26%	8%	-3%	-2%	-5%
O=C(COC(=O)c1cccc(OC(F)F)c1)Nc1cccc(S(=O)(=O)N2CCCC2)c1	x	1%	x	-18%	-21%
Cc1c(C(=O)NCCO)[n+](=O)c2ccccc2n1[O-]	2%	0%	-9%	x	-1%
COc1ccc(OC)c(/C=N/NC(=O)c2cc3c(OC)cccc3[nH]2)c1	-1%	u	-2%	0%	27%
COc1cccc(/C=N/NC(=O)c2ccoc2C)c1O	0.063µM*	u	0.5µM*	u	u
CCCn1c(SCC(=O)NCC)nc2sc3c(c2c1=O)CCC3	-12%	19%	-2%	u	3%
CCCN1C(=O)C(O)(CC(=O)c2ccc3c(c2)OCCO3)c2ccccc21 (centres undefined)	35%	-3%	4%	19%	1%
SMILES	RORgamma inh	MCF10A rereplic	VP16 counter	ELG1 DNA repair	SW480 rereplic
Cc1cccc(Nc2nc(N)nc(-c3oc4ccccc4c3C)n2)c1	23%	16µM*	-20%	-3%	18µM*
COc1ccc(S(=O)(=O)N2CCOCC2)cc1NC(=O)CN1C(=O)NC2(CCCCC2C)C1=O (centres undefined)	x	0%	x	10%	0%
CCOc1cc([N+](=O)[O-])cc(/C=N/NC(=O)c2c(-c3ccccc3)noc2C)c1O	0.63µM*	15%	0.63µM*	u	8.2µM*
O=C(CCCn1c(=S)[nH]c2cc3c(cc2c1=O)OCO3)N1CCN(c2ccccc2F)CC1	13µM*	22%	7.9µM*	23µM*	u
CSCCOC(=O)C1=C(C)NC(=O)NC1c1ccc2c(c1)OCO2 (centres undefined)	-13%	2%	8%	-13%	1%
Cc1cccc(NC(=S)NC2CCCC2)c1	22%	1%	-15%	2%	-5%
O=C(O)c1ccc(C2Nc3ccccc3C(=O)N2Cc2ccccc2)cc1 (centres undefined)	1%	-5%	u	6%	-5%
CS(=O)(=O)Nc1cccc(-c2nc(N3CCNCC3)c3ccccc3n2)c1	11%	x	7%	x	x
CSC1=NC(C)(C)C=C(/C=C/c2ccc(Cl)cc2Cl)N1	u	u	-15%	0%	15µM*
O=C(Nc1ccc(F)cc1)N(Cc1ccco1)Cc1cc2cc3c(cc2[nH]c1=O)OCO3	u	18µM*	-29%	23µM*	5%
CCc1c(C)nc2nc(SCc3ccccc3Cl)[nH]n2c1=O	u	16%	25µM*	-18%	6%
CCOc1cc(/C=N/Nc2nc(N3CCCC3)nc(N3CCCC3)n2)ccc1O	5.6µM*	6%	5µM*	12µM*	15%
O=C(CCN1C(=O)/C(=C/c2ccccc2Cl)SC1=S)Nc1cccnc1	35%	-1%	u	-7%	3%
CCN1CCN(c2ncc(C(=O)Nc3cc(Cl)ccc3OC)c3ccccc23)CC1	-29%	u	-9%	9%	u
CC(C)C(=O)N1CCN(S(=O)(=O)c2ccc3ccccc3c2)CC1	u	1%	-2%	u	2.9µM*
O=C(c1cc(C2CC2)nn1-c1ccccc1)N1CCN(c2ncc(C(F)(F)F)cc2Cl)CC1	x	13µM*	x	6%	-2%
O=C1/C(=C/Nc2ccc3c(c2)OCO3)CCc2ccccc21	-71%	u	11µM*	u	u
CCc1ccc(NC(=O)C(=O)c2ccccc2NC(C)=O)cc1	x	u	x	u	12%
CSCCC(NS(=O)(=O)c1ccc(Cl)cc1)C(=O)OCc1c(Cl)cccc1Cl (centres undefined)	42%	16µM*	-3%	-23%	u
O=C(Nc1ccc(-c2nc3ccccc3o2)cc1)C1CCCO1 (centres undefined)	-35%	25%	u	u	1%
NNC(=S)Nc1c(F)cc(F)cc1Br	4µM*	u	u	2%	6%
CN(C)c1ccnc(N(Cc2ccccc2)Cc2ccccc2)c1C#N	15%	6%	u	u	-1%
O=C1C2CCCN2C(c2ccco2)N1c1ccc(F)cc1 (centres undefined)	5%	-5%	0%	u	-6%
CC(=O)C(/C=N/c1cc(-c2ccc(C)cc2)nn1-c1ccccc1)=C(\C)O	u	1%	22µM*	u	0%
